Only some compounds are listed: those with a hit (about 11% of all), similar ones and a draw of the others.
HCV inh: inhibitors of hepatitis C virus infection | Huh7.5.1 HCVcc-Cre infection, luciferase reporter, 44 h | Potency, µM (titrated, usually from 41.8 µM), most hits filed as inhibitors | 3.4% of 340,000 active | AID 651820
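After 44 h co-culture of compound, cells and HCVcc-Cre (~0.5 moi), substrate is added for 15 min at room temperature and luciferase measured over 15 sec. Cells were seeded at 1,000/well and pre-cultured 4 h.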
VACV Venus inh: vaccinia inhibition (Venus reporter); 0.46% of 330,000 active; Potency, µM (top dose mostly 36.5 µM), usual class: inhibitors; Vaccinia virus Venus reporter expression, fluorescence; AID 720580; calls by dose curve; tested in A549 cells; also: nearly all actives have a fitted effect of over 30% in size
Pf growth 48h: P. falciparum growth inhibition at 48 hours (one generation); 5.9% of 310,000 active; P. falciparum luciferase growth in erythrocytes, 48 h; Potency, µM (doses to about 28.7 µM), hits mostly inhibitors
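Firefly luciferase activity from engineered P. falciparum reports growth; inhibitors lower the luminescent signal. Cultures contained 2% hematocrit erythrocytes at 0.1% final parasitemia.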
NS1 inh: influenza NS1 inhibition; Potency, µM (doses to about 46.1 µM); 0.4% of 270,000 active; calls by dose curve; also: actives are rising curves; nearly all actives have a fitted effect of over 50% in size
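A cell-based growth assay was used: compounds that relieve NS1-induced slow growth of budding yeast raise OD600. Assay medium was yeast nitrogen base with ammonium sulphate and -URA supplement, pH 6.0, with 2% galactose.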
Vaccinia mCherry: inhibitors of vaccinia virus infection (mCherry reporter signal); 0.63% of 310,000 active; Potency, µM (titrated, usually from 36.5 µM), actives largely listed as inhibitors; Vaccinia virus mCherry reporter infection, fluorescence; calls by dose curve; tested in A549 cells; also: nearly all actives have a fitted effect of over 35% in size
Pf growth 96h: inhibits malaria parasite growth, 96 h. AID 504834. Potency, µM (titrated, usually from 28.7 µM), most hits filed as inhibitors. 6.9% of 320,000 active. P. falciparum luciferase reporter growth, 96 h
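Infected RBCs, 2% Hct / 0.05% parasitemia final; luciferase-reporter P. falciparum; cpd 96 h, 37 C, 5% CO2; luciferase detection reagent; luminescence.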
A number is an active result; – = inactive; ? = inconclusive; · = not tested or not shown. Unless noted, calls follow the shape of the dose curve; as a rule, active = well fitted inhibition curve with a large enough effect; inconclusive = small, poorly fitted or top-dose-only effect, or another doubt; inactive = no such curve, though single readings can be large or run the other way.

SMILES | HCV inh | VACV Venus inh | Pf growth 48h | NS1 inh | Vaccinia mCherry | Pf growth 96h
COc1ccccc1Nc1nc(NCCO)c2ccccc2n1 | · | · | ? | – | · | ?
O=C(CN1CCN(C(=O)CNC(=O)c2ccc(N3CCCC3=O)cc2)CC1)Nc1ccccc1Cl | – | · | – | · | · | ?
CCOC(=O)Cc1ccc(NC(=O)c2cccc([N+](=O)[O-])c2)cc1 | – | – | – | – | – | –
CCOC(=O)[C@H]1[C@H]2COc3ccc(Cl)cc3[C@@H]2N2C(=O)CN(Cc3ccc(F)cc3)C(=O)[C@@]12C | – | – | ? | · | – | ?
COc1ccc(C)cc1NC(=O)c1nn(-c2ccccc2)cc1OC | 7.08µM | ? | – | – | ? | 2.94µM
COc1ccc(CCNC(=O)c2ccc(CNS(=O)(=O)c3ccc(C(C)(C)C)cc3)cc2)cc1OC | ? | – | ? | – | – | 13µM
COc1ccccc1Nc1nnc(SCc2cc(=O)n3ccsc3n2)s1 | ? | – | ? | · | – | 4.7µM
COc1cc(Cl)c(C)cc1NC(=O)c1ccccc1NC(=O)CN1CCOCC1 | – | – | ? | – | – | ?
CCOC(=O)C1(Cc2cccc(F)c2)CCN(Cc2nc(CC)[nH]c2C)CC1 | ? | – | 3.3µM | – | – | –
C/C(=N\NC(=O)c1nn(C)cc1Br)c1ccc(NC(=O)c2ccncc2)cc1 | ? | – | – | – | – | 4.1µM
O=C(NCCCC1CCCC1)C1CCC(=O)N(Cc2cccc(C(F)(F)F)c2)C1 (configuration not stated) | – | ? | – | – | – | 11.7µM
O=C(CN1C(=O)COc2ccccc21)NCCCN1CCN(Cc2ccccc2)CC1 | – | – | – | – | – | 0.37µM
CCn1c(C)[n+](Cc2ccccc2)c2ccc(Cl)cc21 | – | – | 7.4µM | · | – | –
CN(Cc1ccccc1)C(=O)c1ccc(NC(=O)Cc2cccc(NC(=O)C3CCCN(C(=O)C4CCC4)C3)c2)cc1 (configuration not stated) | – | – | 9.3µM | · | – | ?
O=C1/C(=C/c2ccncc2)SC(=S)N1Nc1ccccc1 | – | – | 8.3µM | – | – | 9.3µM
COc1cc(OCC(=O)NC(C)C)cc2c1C(=O)O[C@@H](C)CCCC(=O)CCCCC2 | – | · | – | – | · | ?
CC(C)OC(=O)C1Cc2ccccc2CN1S(=O)(=O)c1cccs1 (configuration not stated) | – | – | ? | – | ? | ?
O=C(NCc1ccc(F)c(F)c1)C1CCC(=O)N(CC2CCCCC2)C1 (configuration not stated) | · | – | – | – | – | 13.1µM
COc1ccc(-c2nc(SCC(=O)NC3CCCC3)c(-c3ccc(F)cc3)[nH]2)cc1 | · | – | · | · | – | ·
COC(=O)C1C(=O)C2=C(CC1C)NC(C)=C(C(=O)OCc1ccc(OC)cc1)C2c1ccc(C)o1 (configuration not stated) | ? | · | ? | – | · | ?
N#Cc1ccccc1OCC(=O)N1CCN(S(=O)(=O)c2ccc(Cl)cc2)CC1 | – | · | ? | · | · | 10.4µM
NC(=S)NN=C1CCCCC12CCCC2 | – | ? | · | · | ? | ·
CCOC(=O)CNC(=O)CSc1ncnc2c1cnn2-c1ccc(Cl)cc1 | – | – | – | – | – | ·
COc1ccc(CCNC(=O)C2CCN(S(=O)(=O)c3cccc4cccnc34)CC2)cc1OC | – | · | – | – | · | 17µM
CCOC(=O)N1CCN(c2c(NCCN3CCN(Cc4ccccc4)CC3)c(=O)c2=O)CC1 | – | – | · | – | – | –
SMILES | HCV inh | VACV Venus inh | Pf growth 48h | NS1 inh | Vaccinia mCherry | Pf growth 96h
Cc1cc(Br)cc2c(C(=O)Nc3c(C)n(C)n(-c4ccccc4)c3=O)cc(-c3cccs3)nc12 | ? | – | – | – | – | ?
Cc1cc(C)n(-c2nc(NCC(C)O)c3c4c(sc3n2)CCCC4)n1 (configuration not stated) | 5.6µM | – | · | – | · | ?
Cc1c(=O)n(OCc2ccccn2)c2ccccc2[n+]1[O-] | – | – | – | – | – | –
O=C(c1ccc2c(=O)n(Cc3ccc4c(c3)OCO4)c(=S)[nH]c2c1)N1CCN(Cc2ccccc2)CC1 | · | – | · | · | – | ·
CC(C)(C)OC(=O)NCCCCCNC(=O)c1[nH]cnc1C(=O)Nc1cccc(Cl)c1 | – | ? | ? | · | – | ?
COC(=O)c1ccc(C(=O)Nc2ccc(N)cc2N)cc1 | – | – | 4.1µM | – | · | –
COc1ccc(C(=O)NNC(=O)Cc2ccc(Cl)cc2)cc1 | – | · | – | – | · | ?
Cc1ccc(CNC(=O)C23CN(Cc4ccccc4)CC2C(c2ccc([N+](=O)[O-])cc2)=NO3)o1 (configuration not stated) | – | – | ? | – | – | ?
CCn1c(SCC(=O)Nc2cc(C)on2)nnc1-c1ccco1 | – | – | – | – | – | ·

Screening results deposited in PubChem by National Center for Advancing Translational Sciences (NCATS).
